Molecules are shown by their SMILES. Where “and” joins values, the source holds several entries; their conditions need not be identical. Equal values may be shown once. The panel holds about 83,000 compounds, 20% with a hit somewhere; the sample as a whole holds those more often.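 Testing used 96-well plates and a 48-hour single-concentration exposure. Example: -40 means 40% of the starting cells died.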 Calls of active or inactive are those of the source. The calls were made as follows: active = growth percent below 10; inactive = the rest.

The test system of the first assay is MALME-3M melanoma. The assay can be described thus: NCI-60 one-dose screen, 48 h (100 = growth as untreated, 0 = no growth, -100 = all killed). Conditions: 10 µM unless noted.
`COc1ccc(/C(C#N)=C/c2ccccn2)cc1`: the growth is 129% (inactive) and 134% (inactive).

`O=C1OC2(c3ccccc31)c1ccc(O)c(O)c1Oc1c2ccc(O)c1O`: the growth is 126% (inactive) and 114% (inactive).

Turning to `CC(=O)Nc1cccc2c1CCCC2`, the growth was 103% (inactive) and 95.5% (inactive).

As to `CN(C)c1ccc2nc3ccc(N)cc3[n+](-c3ccccc3)c2c1`, the growth was 4.82% (active) and -9.23% (active).

As for `CCN(CC)CCOc1ccc(/C=N/Nc2nc3c([nH]2)c(=O)n(C)c(=O)n3C)cc1`, the growth is 96.6% (inactive) and 82.1% (inactive).

As to `O=C1CCN(Cc2ccccc2)C(=S)N1`, the growth was 92.6% (inactive) and 101% (inactive).

In the case of `CC(C)Cc1ccc(C(C)C(=O)NCc2ccc(Cn3c(=O)sn(CCCI)c3=O)cc2)cc1` (configuration not stated), the growth is 92.4% (inactive) and -74.4% (active).

As for `CCc1c(CC(=O)O)c2cc(C)ccc2n1Cc1ccc(Cl)cc1`, the growth is 95.1% (inactive) and 200% (inactive).

For `CNC(=O)c1ccc(C)c(-n2c(C)cc(OCc3ccc(F)cc3F)c(Br)c2=O)c1`, the growth is 98.9% (inactive) and 95.9% (inactive).

Turning to `O=[N+]([O-])c1ccc(-n2[nH]nnc2=S)cc1`, the growth is 89.2% (inactive).

For `COC(=O)/C=C/c1cc(O)c2c(c1)C(C(=O)OC)C(c1ccc(O)c(O)c1)O2` (configuration not stated), the growth was 72.1% (inactive) and 69% (inactive).

Turning to `COC(=O)c1nc(N)nc(C(=O)OC)c1C(=O)c1ccc(OC)cc1`, the growth was 100% (inactive) and 50.4% (inactive).

`COc1cc2c(c(OC)c1OC)-c1ccc(OC)c(=O)cc1[C@@H](NC(C)=O)CC2`: the growth was 45.1% (inactive) and 43.1% (inactive) and 39% (inactive).

Turning to `CN1CCN(c2ccc3nc(-c4c(N)c5c(F)cccc5[nH]c4=O)[nH]c3c2)CC1`, the growth was 7.87% (active) and -13.5% (active).

Consider `NC(=S)NN=C1CCC(C2CCCCC2)CC1` (configuration not stated), for which the growth was 90.6% (inactive).

For the compound `c1ccc2cc(C[n+]3ccn(Cc4ccc5ccccc5n4)c3)ccc2c1`, the growth is -27.2% (active) and 22.9% (inactive).

For `CN(C)CCC(=O)c1ccc(Cl)cc1`, the growth was 106% (inactive) and 122% (inactive).

Regarding `Fc1ccccc1Nc1n[nH]c(=S)s1`, the growth was 127% (inactive).

Consider `CCOc1ccc2cc(-c3nn(CC4CCN(C)CC4)c4ncnc(N)c34)ccc2c1`, for which the growth is 69.7% (inactive) and -46.1% (active).

For the compound `CC[N+](CC)(CC(=O)Nc1c(C)cccc1C)Cc1ccccc1`, the growth is 96.3% (inactive) and 89.9% (inactive).

Take `CC1=CCC2CC1C2(C)C` (configuration not stated): the growth was 101% (inactive) and 127% (inactive).

Take `CC1(C)[C@@H](OC(=O)CCC(=O)O)CC[C@]2(C)[C@H]3C(=O)C=C4[C@@H]5C[C@@](C)(C(=O)O)CC[C@]5(C)CC[C@@]4(C)[C@]3(C)CC[C@@H]12`: the growth is 108% (inactive) and -65.4% (active).

Turning to `CCC(O)c1ccccc1` (configuration not stated), the growth is 114% (inactive) and 111% (inactive).

In the case of `CN(Cc1ccccc1)Cc1ccccc1`, the growth was 91.4% (inactive).

On to `COc1ccc(-c2ncnc3c2ncn3C/C=C/CCl)cc1`, for which the growth is 61.8% (inactive) and 49.7% (inactive).

On to `NS(=O)(=O)c1cc2c(cc1Cl)NC(C(Cl)Cl)NS2(=O)=O` (configuration not stated), for which the growth is 107% (inactive).

Regarding `O=Nc1ccc(O)cc1`, the growth is 107% (inactive) and 135% (inactive).

Take `COc1ccc2c(=O)cc(-c3ccccc3)[nH]c2c1`: the growth is 40.7% (inactive) and 47.9% (inactive).

For `O=CC(O)C(O)C(O)CO` (configuration not stated), the growth is 122% (inactive).

As for `CN(C)c1ccc(/C=C(\C#N)c2ccccc2)cc1`, the growth was 53.7% (inactive) and 51.2% (inactive) and 57.3% (inactive).

For the compound `OCCN1CCN(CCO)CC1`, the growth was 105% (inactive) and 97.4% (inactive) and 107% (inactive).

For the compound `CC1=C[C@H]2c3c(c(O)c(O)c4oc5cc(O)cc(O)c5c(=O)c34)[C@H](c3cc(O)c(O)c4oc5cc(O)cc(O)c5c(=O)c34)[C@H]2C(C)(C)C1`, the growth is 10.8% (inactive) and -30.5% (active).

Regarding `CCOc1ccc2c(S(=O)(=O)O)cccc2c1[N+](=O)[O-]`, the growth was 106% (inactive) and 101% (inactive).

Regarding `Nc1ccccc1Nc1ccccc1`, the growth is 117% (inactive) and 136% (inactive).

For the compound `Oc1ccccc1C=NCC1CCC(CN=Cc2ccccc2O)CC1` (configuration not stated), the growth is 113% (inactive).

In the case of `Clc1ccc(NC(Nc2ccc(Cl)cc2)C(Cl)(Cl)Cl)cc1`, the growth was 101% (inactive) and 114% (inactive).

A further assay relates to MDA-MB-231 breast. The assay is described as above. The conditions noted are these: 10 µM unless noted.
`COc1ccc(/C(C#N)=C/c2ccccn2)cc1`: the growth was 107% (inactive) and 127% (inactive).

As for `O=C1OC2(c3ccccc31)c1ccc(O)c(O)c1Oc1c2ccc(O)c1O`, the growth was 110% (inactive) and 108% (inactive).

`CC(=O)Nc1cccc2c1CCCC2`: the growth was 115% (inactive) and 110% (inactive).

For `CN(C)c1ccc2nc3ccc(N)cc3[n+](-c3ccccc3)c2c1`, the growth is 51.6% (inactive) and 15.7% (inactive).

For `CCN(CC)CCOc1ccc(/C=N/Nc2nc3c([nH]2)c(=O)n(C)c(=O)n3C)cc1`, the growth is 103% (inactive) and 87.4% (inactive).

Regarding `O=C1CCN(Cc2ccccc2)C(=S)N1`, the growth is 125% (inactive) and 98.1% (inactive).

In the case of `CC(C)Cc1ccc(C(C)C(=O)NCc2ccc(Cn3c(=O)sn(CCCI)c3=O)cc2)cc1` (configuration not stated), the growth was 92.1% (inactive) and -62% (active).

In the case of `CCc1c(CC(=O)O)c2cc(C)ccc2n1Cc1ccc(Cl)cc1`, the growth is 110% (inactive) and 100% (inactive).

For `CNC(=O)c1ccc(C)c(-n2c(C)cc(OCc3ccc(F)cc3F)c(Br)c2=O)c1`, the growth is 88.8% (inactive) and 93.1% (inactive).

As for `O=[N+]([O-])c1ccc(-n2[nH]nnc2=S)cc1`, the growth is 93.6% (inactive).

On to `COC(=O)/C=C/c1cc(O)c2c(c1)C(C(=O)OC)C(c1ccc(O)c(O)c1)O2` (configuration not stated), for which the growth was 13.5% (inactive) and 18% (inactive).

With `COC(=O)c1nc(N)nc(C(=O)OC)c1C(=O)c1ccc(OC)cc1`, the growth is 107% (inactive) and 53.8% (inactive).

On to `COc1cc2c(c(OC)c1OC)-c1ccc(OC)c(=O)cc1[C@@H](NC(C)=O)CC2`, for which the growth is 16.3% (inactive) and -21.5% (active) and -9.65% (active).

Consider `CN1CCN(c2ccc3nc(-c4c(N)c5c(F)cccc5[nH]c4=O)[nH]c3c2)CC1`, for which the growth was 42.4% (inactive) and 52.5% (inactive).

Turning to `NC(=S)NN=C1CCC(C2CCCCC2)CC1` (configuration not stated), the growth is 94.6% (inactive) and 93.6% (inactive).

On to `c1ccc2cc(C[n+]3ccn(Cc4ccc5ccccc5n4)c3)ccc2c1`, for which the growth was -2.02% (active) and 23.4% (inactive).

For `CN(C)CCC(=O)c1ccc(Cl)cc1`, the growth was 105% (inactive) and 107% (inactive).

For the compound `Fc1ccccc1Nc1n[nH]c(=S)s1`, the growth is 109% (inactive).

As to `CCOc1ccc2cc(-c3nn(CC4CCN(C)CC4)c4ncnc(N)c34)ccc2c1`, the growth is 85% (inactive) and 11.1% (inactive).

`CC[N+](CC)(CC(=O)Nc1c(C)cccc1C)Cc1ccccc1`: the growth is 75.7% (inactive) and 97.2% (inactive).

Turning to `CC1=CCC2CC1C2(C)C` (configuration not stated), the growth is 95.8% (inactive) and 96.9% (inactive).

As for `CC1(C)[C@@H](OC(=O)CCC(=O)O)CC[C@]2(C)[C@H]3C(=O)C=C4[C@@H]5C[C@@](C)(C(=O)O)CC[C@]5(C)CC[C@@]4(C)[C@]3(C)CC[C@@H]12`, the growth was 110% (inactive) and -5.44% (active).

On to `CCC(O)c1ccccc1` (configuration not stated), for which the growth was 95.9% (inactive) and 112% (inactive).

`CN(Cc1ccccc1)Cc1ccccc1`: the growth is 106% (inactive).

Turning to `COc1ccc(-c2ncnc3c2ncn3C/C=C/CCl)cc1`, the growth was 88.8% (inactive) and 89.2% (inactive).

As to `NS(=O)(=O)c1cc2c(cc1Cl)NC(C(Cl)Cl)NS2(=O)=O` (configuration not stated), the growth is 105% (inactive) and 108% (inactive).

Take `O=Nc1ccc(O)cc1`: the growth is 84.9% (inactive) and 68.5% (inactive).

`COc1ccc2c(=O)cc(-c3ccccc3)[nH]c2c1`: the growth is 29.9% (inactive) and 29.1% (inactive).

Take `O=CC(O)C(O)C(O)CO` (configuration not stated): the growth is 92.5% (inactive) and 125% (inactive).

In the case of `CN(C)c1ccc(/C=C(\C#N)c2ccccc2)cc1`, the growth is 55.7% (inactive) and 50.3% (inactive) and 48.9% (inactive).

Turning to `OCCN1CCN(CCO)CC1`, the growth is 106% (inactive) and 107% (inactive) and 114% (inactive).

For the compound `CC1=C[C@H]2c3c(c(O)c(O)c4oc5cc(O)cc(O)c5c(=O)c34)[C@H](c3cc(O)c(O)c4oc5cc(O)cc(O)c5c(=O)c34)[C@H]2C(C)(C)C1`, the growth is -7.38% (active) and -58.3% (active).

As to `CCOc1ccc2c(S(=O)(=O)O)cccc2c1[N+](=O)[O-]`, the growth was 106% (inactive) and 110% (inactive).

In the case of `Nc1ccccc1Nc1ccccc1`, the growth is 82.1% (inactive) and 71.7% (inactive).

As to `Oc1ccccc1C=NCC1CCC(CN=Cc2ccccc2O)CC1` (configuration not stated), the growth was 101% (inactive).

In the case of `Clc1ccc(NC(Nc2ccc(Cl)cc2)C(Cl)(Cl)Cl)cc1`, the growth is 87.3% (inactive) and 116% (inactive).

For the origin of these results see PubChem BioAssay (NCI).
